An excerpt weighted towards active compounds, which were near 17% of everything screened.
HepG2 viability – qHTS for Inhibitors of TGF-b: Cytotox Counterscreen; HepG2 CAGA-GFP viability, ATP luminescence, 18 h; Potency, µM (highest dose often 46.1 µM), for the others: at the top dose activity change, negative = cytotoxicity, usual class: cytotoxic; actives 0.76% (n = 410,000); AID 588856, 2011
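HepG2 CAGA-GFP cells (1000/well, DMEM with 1% FBS) received compound, then TGF-beta at 500 pg/mL final, and were incubated 18 hours at 37 degrees C. Viability was read by CellTiter-Glo luminescence. Media-only wells were set as complete cell-killing and DMSO as no toxicity.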
ATXN2 expr inh – Primary qHTS for Inhibitors of ATXN expression. Potency, µM (highest dose often 57 µM), inactives show at the top dose activity change, negative = inhibition, usual class: inhibitors. actives 0.72% (n = 360,000). HEK-293 ATXN2-luciferase reporter, luminescence, 24 h; further: on the % scale 0 is the no-effect control and ±100 the full control effect; nearly all actives have a fitted effect of over 55% in size
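ATXN2-luciferase reporter cells (luciferase flanked by upstream and downstream ATXN2 gene portions) were treated 24 h at 37 °C with compounds at up to 57 uM. SteadyGlo luminescence gave expression; GF-AFC fluorescence gave viability.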
TDP1 cell CPT – qHTS for Inhibitors of human tyrosyl-DNA phosphodiesterase 1 (TDP1): qHTS in cells in presence of CPT. chicken DT40 Tdp1-/-;hTDP1 cells + 20 nM CPT, ATP luminescence, 48 h. actives 12% (n = 420,000). Potency, µM (series often up to 46.2 µM), for inactives: at the highest dose activity change, negative = growth inhibition, most hits filed as inhibitors. AID 686979, 2013; further: on the % scale 0 is the no-effect control and ±100 the full control effect; nearly all actives have a fitted effect of over 55% in size
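Cell growth measured by CellTiter-Glo luminescence after a minimum 48 h, 37 C compound exposure with 20 nM CPT in Tdp1-knockout DT40 cells stably expressing hTDP1, seeded 400/well; qHTS titration format.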
TDP1 cell noCPT – qHTS for Inhibitors of human tyrosyl-DNA phosphodiesterase 1 (TDP1): qHTS in cells in absence of CPT; DT40 Tdp1-/- hTDP1 cells, no CPT, ATP luminescence, 48 h; Potency, µM (doses to about 46.2 µM), for inactives: at the top dose activity change, negative = growth inhibition, usual class: inhibitors; actives 15% (n = 420,000); AID 686978, 2013; further: on the % scale 0 is the no-effect control and ±100 the full control effect; nearly all actives have a fitted effect of over 55% in size
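Camptothecin absent (DMSO only). Human TDP1-complemented DT40 knockout cells, 400 cells/well, 37 °C for minimum 48 hr; ATP measured via CellTiter-Glo, 30 min dark incubation, luminescence.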
TGFb inhibitor – qHTS for Inhibitors of TGF-b; HepG2 CAGA-GFP TGF-b/SMAD3 reporter, GFP fluorescence, 18 h; TGF-beta stimulated, 500 pg/mL final; AID 588855, 2011; actives 1.2% (n = 410,000); Potency, µM (highest dose often 46.1 µM), for inactives: at the top dose activity, negative = inhibition, most hits filed as inhibitors; further: on the % scale 0 is the no-effect control and ±100 the full control effect; nearly all actives have a fitted effect of over 65% in size
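GFP signal (ex488/em500-530) from TGF-beta-stimulated HEPG2 CAGA-GFP cells, 500 pg/mL final, 18 h at 37 degrees C in DMEM plus 1% FBS, normalized to unstimulated and DMSO-stimulated controls.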
ATXN viability – Viability Counterscreen for Primary qHTS for Inhibitors of ATXN expression. S2 cells (HEK-293 line with an ATXN2-luciferase reporter) viability, CellTiter-Fluor protease fluorescence, 24 h. Potency, µM (top dose mostly 56.7 µM), hits mostly cytotoxic. actives 0.49% (n = 400,000). AID 651635, 2014; further: nearly all actives have a fitted effect of over 40% in size
* marks the source's active call; other numbers are inactive results; i = inactive; ? = inconclusive; / = not tested or not shown; ! = not confirmed by another sample; [ ] = remark or other dose. The call rests on the fitted dose curve; in most records, active means well fitted curve in the direction sought with a large enough effect; inconclusive means small, poorly fitted or top-dose-only effect, or another doubt; inactive means no such curve, though single readings can be large; an effect the other way counts as inactive or inconclusive. Potency means the concentration at half of the fitted maximal effect.

SMILES | HepG2 viability | ATXN2 expr inh | TDP1 cell CPT | TDP1 cell noCPT | TGFb inhibitor | ATXN viability
O=C(NCC1OCCc2ccccc21)c1ccc(NC(=O)c2ccc(Cl)cc2)cc1 (centres undefined) | -67.2% | ? | 23.1µM* | 16.4µM* | ? | ?
CCc1ccc2oc(C(=O)NCc3ccncc3)c(C)c2c1 | -28.1% | 12.1% | 18.4µM* | 14.6µM* | -2.7% | ?
O=C(NCCc1ccccc1)C1CCN(c2nc3ccccc3nc2C(F)(F)F)CC1 | -0.2% | 8.0% | ? | ? | -22.3% | i
O=C(Nc1ccccc1C(=O)O)c1cc(S(=O)(=O)N2CCCCC2)c(Cl)cc1Cl | -5.7% | 17.4% | 23.1µM* | 11.6µM* | -24.6% | i
Cn1nc(C(C)(C)C)cc1C(=O)N1CCCCC1c1cc(C(=O)NCc2cccnc2)no1 (centres undefined) | -2.8% | -7.7% | 23.1µM* | 20.6µM* | 6.6% | i
O=C(NCc1cccnc1)c1cc(C2CCCCN2S(=O)(=O)c2ccccc2)on1 (centres undefined) | 7.0% | 7.1% | 3.9% | ? | 10.5% | i
CCCCC(=O)NC(c1ccccc1OC)c1ccc2cccnc2c1O (centres undefined) | -8.1% | 3.98µM* | 20.6µM* | 18.4µM* | ? | i
NC(=O)c1ccc(NC(=O)CC23CC4CC(CC(Br)(C4)C2)C3)cc1 | 2.0% | -4.0% | -4.8% | -6.3% | 3.4% | i
CC(=O)N1CCC[C@@]2(CCN(c3ccccc3)C2)C1 | / | / | -6.1% | -20.8% | / | /
COc1ccc(C(=O)C2CCCN(Cc3c(O)cccc3OC)C2)cc1OC (centres undefined) | -26.6% | -20.1% | ? | 7.31µM* | 1.0% | i
O[C@@H]([C@H](O)[C@H](O)CBr)[C@H](O)CBr | 7.0% | 2.1% | 18.4µM*! | 11.6µM*! | 0.4% | i
CN(C)c1nc(N/N=C\c2ccc(Cl)c([N+](=O)[O-])c2)nc(Nc2ccc(F)cc2)n1 | -33.3% | ? | 5.17µM* | 5.17µM* | ? | i
COc1ccccc1C(=O)Nc1ccc2oc(-c3ccc(F)cc3)nc2c1 | -3.7% | 0.0% | 18.4µM* | ? | -1.4% | i
CCN(CC)CCNC(=O)c1ccc(NC(=O)c2ccccc2-c2ccc(C(F)(F)F)cc2)cc1 | -50.8% | ? | 18.4µM* | ? | ? | i
CC1=CC(C)(C)Nc2ccc(OC(=O)CN3C(=O)c4cccc5cccc(c45)C3=O)cc21 | -18.8% | ? | 2.91µM* | 2.59µM* | -4.4% | i
CCn1c2ccccc2c2cc(NC(=O)COc3cc(C)ccc3C)ccc21 | 0.9% | 3.1% | ? | 9.2µM* | 15.0% | i
O=C(Nc1nc2n(n1)C(c1ccccc1)C=C(c1ccccc1)N2)c1ccco1 (centres undefined) | 5.6% | 8.8% | 6.2% | 10.9% | 0.0% | i
CCC1=[N+](CC(=O)c2ccc(C)cc2)CCn2cccc21 | 6.7% | 15.8% | 4.11µM* | 5.17µM* | -3.5% | i
COc1ccc(-n2c(Cc3cccn3C)nnc2SCC(=O)Nc2ccc(C(C)=O)cc2)cc1 | 1.4% | 9.6% | 4.9% | -7.8% | -8.7% | i
CC1(C(=O)NS(=O)(=O)C2CC2)CCCN(C(=O)c2cccnc2Oc2ccccc2)C1 (centres undefined) | 13.9% | 5.8% | ? | 1.03µM* | 29.0% | i
Cc1cccc(N2C(=O)CC(Sc3nc(C)cc(C)n3)C2=O)c1 (centres undefined) | -0.9% | 0.1% | ? | ? | -11.1% | i
COC(=O)c1ccc(CN2CCC3(CCC(CNC(=O)c4ccccc4)O3)CC2)cc1 (centres undefined) | / | / | -0.7%[9.04 µM] | -25.1% | / | i
CCC1(c2ccc(F)cc2)NC(=O)N(CC(=O)NCC(=O)Nc2cccc(C)c2C)C1=O (centres undefined) | -20.9% | -1.3% | 10.2% | -8.4% | ? | i
COc1ccccc1NC(=O)CCc1nnc2ccc(N3CCC4(CC3)OCCO4)nn12 | 3.0% | -4.6% | -6.0% | -2.6% | 1.5% | i
O=C(/C=C/Nc1cccc(C(F)(F)F)c1)c1ccc(Oc2ncccn2)cc1 | -9.0% | 5.5% | ? | 23.1µM* | -4.9% | i
SMILES | HepG2 viability | ATXN2 expr inh | TDP1 cell CPT | TDP1 cell noCPT | TGFb inhibitor | ATXN viability
O=C(NCC(c1cccnc1)N1CCOCC1)c1cccc(Cl)c1 (centres undefined) | -5.2% | 82.9% | -16.0% | -0.5% | -14.6% | i
O=C(CNc1cccc2ccccc12)N/N=C/c1ccc([N+](=O)[O-])o1 | 7.94µM* | ? | 6.51µM* | 4.11µM* | 6.31µM* | ?
CC1=C(C(=O)N(C(C)C)C(C)C)CC(CC(=O)NC2CCCCC2)C(=O)N1CCC1=CCCCC1 (centres undefined) | -14.5% | -22.1% | ? | 23.1µM* | ? | ?
Cc1cccc2cc(CNCC3CCCO3)c(Cl)nc12 (centres undefined) | -1.8% | -14.7% | 7.3% | -13.4% | -5.3% | i
COc1ccc(NC(=O)c2ccc3c(c2)CCN3S(=O)(=O)c2ccc(C)cc2)cc1Cl | -14.2% | 2.9% | -23.6% | -12.7% | 5.2% | i
CCOc1ccc(-c2cc(C(=O)N/N=C(\C)c3cccnc3)c3ccccc3n2)cc1 | -11.7% | -26.2% | ? | ? | -25.4% | i
O=C(c1ccco1)N1CCCC(c2ccccc2)C1 (centres undefined) | -3.4% | 11.5% | -0.6% | -28.3% | -15.3% | i

High-throughput results (PubChem BioAssay)
